Sampled rows, rich in hits. Any-hit rate of the full collection: about 4.5%.
GDH-TPI counter-1: inhibits GDH-TPI coupling enzymes, artifact for Mtb FBA screen | GDH-TPI coupled enzyme counterscreen, NADH absorbance | 360,000 tested, 1.2% active | AID 588335 | inhibition, % at 4.8 µM; in the data active = inhibition above about 30%;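 note: 0% = DMSO wells and 100% = wells lacking the enzyme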
PrP 5UTR inh: inhibition of PrP 5' UTR reporter expression; 340,000 tested, 0.35% active; cell-based PrP 5' UTR mRNA reporter, plate reader; inhibition, % (concentration not given with the values); AID 488862; in the data active = inhibition above about 52%; note: 0 = median of the neutral control wells
Mtb FBA inh: inhibits M. tuberculosis FBA enzyme. P9WQA3. purified M. tuberculosis FBA, fluorescence read-out. inhibition, % at 1 µM. 360,000 tested, 2.3% active;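 note: 0% = vehicle and 100% = reference inhibitor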
Target sequence (P9WQA3 whole entry, looked up): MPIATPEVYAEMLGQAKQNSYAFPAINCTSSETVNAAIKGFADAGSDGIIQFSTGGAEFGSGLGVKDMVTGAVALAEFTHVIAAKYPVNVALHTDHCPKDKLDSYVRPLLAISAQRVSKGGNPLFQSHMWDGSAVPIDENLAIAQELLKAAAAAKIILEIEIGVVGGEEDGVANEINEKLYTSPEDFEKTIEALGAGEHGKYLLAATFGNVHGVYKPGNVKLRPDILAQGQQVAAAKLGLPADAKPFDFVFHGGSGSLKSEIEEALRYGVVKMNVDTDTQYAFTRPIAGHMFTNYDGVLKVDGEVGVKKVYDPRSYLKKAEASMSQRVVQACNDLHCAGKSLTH
PrPC surface inh: reduces human prion protein on the cell surface. P04156. cell surface PrPC, TR-FRET read-out. inhibition, % at 13.8 µM. 370,000 tested, 0.43% active. AID 720596; in the data active = inhibition above about 24%; note: 0% = median of the test wells and 100% = reference compound wells
PfHsp40 rescue: rescue of PfHsp40-mediated yeast toxicity. S. cerevisiae expressing PfHsp40, growth rescue, ATP luminescence. growth rescue, % at 12.5 µM. 340,000 tested, 0.68% active. AID 504582; in the data active = growth rescue above about 28%, passing the limit was not always enough;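 note: yeast W303a lacking pdr1 and pdr3 grown in galactose medium; growth measured after three days at 30 °C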
BJeLR lethal: kills HRASV12-expressing BJeLR cells; inhibition, % (concentration not given with the values); 300,000 tested, 0.17% active; BJeLR (HRASV12) viability, CellTiter-Glo ATP luminescence, 48 h; in the data active = inhibition above about 50%
Mtb FBA inh conf: Mtb FBA inhibition, confirmed. shares compounds with Mtb FBA inh. purified M. tuberculosis FBA, fluorescence read-out. inhibition, % at 1 µM. 5,600 tested, 78% active. AID 651616;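 note: 0% = vehicle wells and 100% = reference inhibitor wells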
GDH-TPI counter-2: GDH-TPI inhibition counter-screen for FBA inhibitors; GDH-TPI coupled enzyme counterscreen, fluorescence; 5,600 tested, 81% active; AID 652141; shares compounds with Mtb FBA inh; inhibition, % at 1 µM; in the data active = inhibition above about 10%
Numbers without * were called inactive; . = no result shown; + = active, no number. Cut-off read from the data, not from the text of the source, unless noted: active = inhibition above about 27%; inactive = the rest.

SMILES | GDH-TPI counter-1 | PrP 5UTR inh | Mtb FBA inh | PrPC surface inh | PfHsp40 rescue | BJeLR lethal | Mtb FBA inh conf | GDH-TPI counter-2
CNc1cncc(-c2c(OC)cccc2OC)n1 | 8 | . | 77* | 1 | . | . | + | +
CCC(C)(C)n1nnnc1CN(Cc1ccco1)Cc1cc2cc3c(cc2[nH]c1=O)OCO3 | 14 | -2 | 35* | . | -1 | -13 | 90* | 97*
O=C(CSc1nc2ncccc2[nH]1)N1CCOCC1 | . | . | . | -5 | . | . | . | .
COc1ccc(OC)c(S(=O)(=O)Nc2c(NC3CCCCC3)c3ccccc3oc2=O)c1 | 7 | 4 | 9 | . | 1 | 4 | . | .
Cc1ccc(OCC(=O)NCCc2c[nH]c3ccccc23)cc1 | -4 | 34 | 8 | 3 | 1 | 0 | . | .
CCNC(=O)/C(=C\C=C\c1ccccc1)NC(=O)c1ccc(Br)o1 | 26 | -24 | 0 | -11 | 0 | 2 | . | .
CN(C)C(=O)COc1ccc2c3c(c(=O)oc2c1)CCCC3 | 15 | -37 | 61* | -7 | -1 | -3 | 107* | 84*
Cc1ccc2cc(C#N)c(NCCCNC(=O)C3CCCO3)nc2c1 (stereo not given) | -2 | -9 | 51* | -5 | -1 | 3 | 92* | 86*
O=C(Nc1cccc2ccccc12)N1CCN(c2ccccc2)CC1 | 4 | -4 | 27* | -1 | 0 | . | 115* | 100*
O=C(NCCCN1CCOCC1)c1c(O)c2cc(Br)cc(Br)c2[nH]c1=O | 0 | -4 | 3 | . | 22 | . | . | .
CCC(C)(C)C(=O)Nc1ncc(S(=O)(=O)c2ccc([N+](=O)[O-])cc2)s1 | -3 | -16 | 76* | -13 | 0 | 11 | 4 | -1
CS(=O)(=O)c1ccc(S(=O)(=O)N2CCC(CO)(CCCc3ccccc3)CC2)cc1 | 9 | -8 | 0 | 8 | 0 | 10 | . | .
CCOC(=O)c1cc2nc(-c3ccco3)cc(C(F)(F)F)n2n1 | 7 | -3 | 28* | 0 | 0 | -12 | + | +
COc1ccc2c(c1)nc(NCCO)n2C | -6 | -72 | 37* | 4 | 0 | 11 | 187* | 170*
CC(=O)OC1C=CCC2C(=O)c3cccc(O)c3C(O)C12 (stereo not given) | 4 | -24 | 2 | -8 | -1 | . | . | .
CCCCn1c(NC(=O)c2ccc(Br)o2)c(C(=O)OCC)c2nc3ccccc3nc21 | 11 | -17 | 58* | -1 | -1 | . | + | 179*
C/C(=N\NC(=O)c1nnn(-c2nonc2N)c1COc1ccc(F)cc1)c1ccc(Cl)cc1 | -2 | -13 | 29* | 4 | -1 | 14 | + | +
COc1ccc2oc(C(=O)OCC(=O)N3CC(C)OC(C)C3)c(C)c2c1 (stereo not given) | -11 | -8 | 36* | 5 | -2 | -4 | 25 | 23*
Cc1ccc(-c2nc(CN(C)C)cc(CN(C)C)c2O)cc1 | 26 | -2 | 80* | -5 | 0 | . | 5 | -5
COCCN1C=C(C(=O)OC)C(c2ccc(OC)c(OC)c2)C(C(=O)OC)=C1 | 10 | -12 | 29* | -4 | 0 | 5 | 135* | 98*
Cc1cc(C)n2ncc(C(=O)NCc3ccccc3)c2n1 | 13 | 0 | 24 | -3 | 1 | -1 | . | .
COc1ccc2c(c1OC)C(=O)N(c1ccccn1)C2 | 1 | -92 | 45* | -3 | -1 | 8 | 115* | 106*
O=c1cc(-c2ccccc2)[nH]n1-c1ccccc1 | -3 | -13 | 3 | -4 | -1 | . | . | .
CC(=O)Nc1ccc(S(=O)(=O)NCCc2cn3nc(C)c(C)nc3n2)cc1 | 5 | -13 | 43* | -3 | 1 | 4 | 59* | 49*
O=C(Nc1ccc(O)c(C(=O)O)c1)Oc1ccccc1 | 1 | -13 | 73* | 1 | -1 | 0 | 138* | 99*
SMILES | GDH-TPI counter-1 | PrP 5UTR inh | Mtb FBA inh | PrPC surface inh | PfHsp40 rescue | BJeLR lethal | Mtb FBA inh conf | GDH-TPI counter-2
O=C(O)c1sc2cc(C(F)(F)F)cnc2c1-c1cccs1 | 9 | 1 | 30* | 2 | 0 | 1 | + | +
CCN1CCN(CC(O)COc2ccc3c(C)cc(=O)oc3c2)CC1 (stereo not given) | 7 | -15 | 53* | 1 | 0 | 1 | + | +
CCOC(=O)C1=C(C)NC(C)=C(C(=O)OCC)C1c1ccc(OC)c(OC)c1 | 6 | . | 7 | 2 | . | . | . | .
CN(C)c1cc2c(cc1NS(=O)(=O)c1ccccc1)n(C)c(=O)n2C | -1 | -16 | 0 | 1 | 0 | -4 | . | .
O=C(NCCc1cn2cccnc2n1)C1CCC(=O)N(Cc2ccccc2F)C1 (stereo not given) | 6 | . | 94* | 8 | . | . | 60* | 39*
CC(C)(C)N1Cc2nnn(CC3CCCCC3)c2-c2cc(F)ccc2S1(=O)=O | . | . | . | -5 | . | . | . | .
COP(=O)(O)C(COCCC(CC(C)C)NC(=O)OCc1ccccc1[N+](=O)[O-])NC(=O)OCc1ccccc1 (stereo not given) | . | . | . | -8 | . | . | . | .
Clc1nc(Oc2ccccc2)nc(-c2cn(-c3ccccc3)c3ccccc23)n1 | 14 | 0 | 56* | 10 | -1 | 7 | 45* | 40*
COc1ccc(-c2ncn(CCc3ccccc3OC)c2C(C)C)cc1 | . | . | . | 9 | . | . | . | .
CCOC(=O)[C@]12CCCCC/C=C\1N(Cc1ccc(OC)cc1)C(=O)[C@H]2CC(=O)N1CCSCC1 | . | . | . | -6 | . | . | . | .
CC(C)(C)n1nnnc1C(c1ccc(F)cc1)N(Cc1ccc(F)cc1)Cc1ccco1 (stereo not given) | -8 | -3 | -1 | -1 | 0 | -2 | . | .
COc1ccc(C(C(=O)Nc2ccc(F)cc2)N2CCN(CC(=O)N3CCCC3)CC2)cc1 (stereo not given) | . | . | . | -11 | . | . | . | .
COC(=O)C1C(O)=C(C=NC2CCCCC2)C(=O)CC1(C)C (stereo not given) | -2 | -23 | 28* | -1 | 1 | -7 | 147* | 115*
COCc1cc(CN2CCN(C)CC2)c(O)c2ncccc12 | 18 | -12 | 1 | 4 | 1 | -5 | . | .
COC(=O)[C@@]12C[C@@H](CC(=O)NCC34CC5CC(CC(C5)C3)C4)C(=O)N(Cc3ccccc3)C1=CCC(C)(C)C2 | . | . | . | 1 | . | . | . | .
COP(=O)(CC(=O)OC(C)(C)C)C(CC(C)C)NC(=O)OCc1ccccc1 (stereo not given) | . | . | . | -4 | . | . | . | .
Cc1cccn2c(=O)c(/C=C(\C#N)C(=O)NC3CCS(=O)(=O)C3)c(Oc3ccc(F)cc3)nc12 (stereo not given) | -3 | -16 | 32* | 4 | 0 | 9 | + | +

Source: PubChem BioAssay
